Results published in PubChem BioAssay AID485299 (Sanford-Burnham Center for Chemical Genomics, 2010).
Hit rate of the full screen: of about 1,000 compounds, about 630 (63%) were called active. The set was probably picked from earlier hits. A selection follows. Values without a mark were called inactive.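 Rule for the calls: active = reporter signal at least 30% of the positive control's activation in two or more of four replicate wells; inactive = the rest.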

Experiment: IRE1-XBP1 UPR arm activators, confirmation, cell-based, CHO-XBP1 luciferase reporter, luminescence, single concentration (AID 485299);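 note: plate controls were DMSO negative control for no effect and tunicamycin 10 µg/mL positive control for full effect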
Settings: at 20 µM, active compounds read high

Row | SMILES | activation
1 | COC(=O)Cc1csc(/N=C/c2c(O)n(-c3cccc(C(F)(F)F)c3)c(=O)c3ccccc23)n1 | 42.5% (active)
2 | Cc1ccc(S/C(=N\S(=O)(=O)c2ccc(Cl)cc2)c2ccccc2)cc1 | 9.43%
3 | CCCc1nc2ccccc2c(=O)n1/N=C/c1ccc(O)c(O)c1 | 36.6% (active)
4 | CN(c1cccc(NC(=O)Nc2ccc(Cl)cc2)c1)S(C)(=O)=O | 0.25%
5 | Cc1ccc(SC(=O)COc2ccc(C)c(C)c2)cc1 | 19.5%
6 | N#Cc1c(N)nc2c3c(sc(=N)c2c1N)NC(=O)CC3c1ccccc1Cl (stereo unspecified) | 0.75%
7 | N#CCC(=O)N/N=C/c1cn(Cc2ccc3ccccc3c2)c2ccccc12 | 87.5% (active)
8 | N#Cc1ccccc1NC(=O)COc1c(Br)cc(Br)c2cccnc12 | 88.3% (active)
9 | CCOc1ccc(S(=O)(=O)Nc2cccc(C(=O)NCC3(N4CCCCC4)CCCCC3)c2)cc1 | 92.9% (active)
10 | CN1C(=O)/C(=C/c2ccc(C(=O)NC3CCCC3)cc2)Oc2ccccc21 | 32.3% (active)
11 | Cc1ccc(-c2nnc(-c3ccc(NC(=O)c4cccs4)cc3)o2)cc1 | 213% (active)
12 | COc1ccccc1N=Cc1c(O)c2ccccc2oc1=O | 113% (active)
13 | OC(CNCC1CCCO1)Cn1c2ccc(Br)cc2c2cc(Br)ccc21 (stereo unspecified) | 44% (active)
14 | Cc1cccc(Nc2nc3c(S(=O)(=O)c4ccccc4)nnn3c3ccccc23)c1C | 120% (active)
15 | CN(C)C(=O)CCc1ccc2c3c([nH]c2c1)[C@]1(CCc2ccccc2)[C@@H](C(=O)N2CCCCC2)C[C@H](CC(=O)NCCC2=CCCCC2)C(=O)N1CC3 | 52.1% (active)
16 | C=CC[C@@H](CC(=O)N[C@@H](CO)Cc1ccccc1)C(=O)N[C@H](COC(=O)[C@H](CC=C)CC(=O)OC(C)(C)C)Cc1ccccc1 | 4.58%
17 | C=CCN(CC=C)S(=O)(=O)c1ccc(C(=O)Nc2nc3c(s2)CCc2ccccc2-3)cc1 | 90.9% (active)
18 | CCCCCC(=O)Nc1ccc(C(=O)N/N=C/c2ccc([N+](=O)[O-])cc2)cc1 | 66.5% (active)
19 | CCc1nn(-c2cc(Oc3cccc4ccccc34)nc(-c3ccccc3)n2)c(N)c1C#N | 138% (active)
20 | O=C(CCCCCn1c(=S)[nH]c2cc3c(cc2c1=O)OCO3)N1CCN(c2ccc(F)cc2)CC1 | 10.3%
21 | C=CCNc1nc(N)c([N+](=O)[O-])c(NC2CCCCC2)n1 | 12.5%
22 | Cc1ccc(Cc2cnc(NC(=O)/C(C#N)=C/c3ccc(-c4cccc([N+](=O)[O-])c4)o3)s2)cc1 | 217% (active)
23 | COc1ccc(CNC(=O)/C(C#N)=C/c2cccc(OC)c2OC)cc1 | 40.4% (active)
24 | CSc1nc(-c2ccccc2)nc(C(Cl)Cl)n1 | 29.4%
25 | CN(C)CCCN(C(=O)c1ccc(S(=O)(=O)N2CCCCCC2)cc1)c1nc2ccc(Br)cc2s1 | 71.3% (active)
26 | CCOC(=O)c1c(NC(=O)CNC2CCCc3ccccc32)sc(C(N)=O)c1C (stereo unspecified) | 34.3% (active)

Row | SMILES | activation
27 | O=C(Nc1ccc2nc3n(c(=O)c2c1)CCCCC3)c1ccccc1Cl | 44.4% (active)
28 | CCN1C(=O)N[C@@H](c2ccccc2)[C@H](C(C)=O)[C@H]1C | -1.6%
29 | CCOC(=O)/C=c1\s/c(=C\c2ccc(C#N)cc2)c(=O)n1CC(=O)Nc1cccc(C)c1C | 11.4%
30 | CCOC(=O)C1=C(O)/C(=C/c2ccc(OCC(=O)Nc3ccc(C)cc3)cc2)N=C1C | -1.95%
31 | O=C(/C=C/c1ccccc1)c1ccccc1O | 54.9% (active)
32 | CCCCCCCCCCOC(=O)Cn1c(COc2ccc(C)cc2)[n+](C)c2ccccc21 | 49.2% (active)
33 | CCOC(=O)N1CCN(C(=O)c2nn(-c3ccc(C)cc3)c(=O)c3c2c2ccccc2n3C)CC1 | 7.78%
34 | CCOc1ccc2nc(Cl)c(C3CC(c4ccccc4)=NN3C(=O)c3cccs3)cc2c1 (stereo unspecified) | 19.5%
35 | CCCc1ccc(OCc2ccc(C(=O)N/N=C/c3cccc([N+](=O)[O-])c3)o2)c(OC)c1 | 2.93%
36 | Cc1ccc(S(=O)(=O)N(CC(=O)N/N=C/c2ccc(F)cc2)c2cccc3cccnc23)cc1 | 55.3% (active)
37 | Cc1cc(NC(=O)CSc2nc3cc(Cl)ccc3c(=O)n2Cc2ccco2)no1 | 55.5% (active)
38 | O=C(C[C@H]1C/C=C\C[C@@H](NC(=O)OCC2c3ccccc3-c3ccccc32)C(=O)O[C@@H](c2ccccc2)CNC1=O)N[C@H](CO)Cc1ccccc1 | 69.3% (active)
39 | Oc1ccc(Br)cc1/C=N/Nc1ccccn1 | 63.7% (active)
40 | Cc1nc2cc(NC(=O)CSc3nc4c(C)cccc4cc3C#N)ccc2s1 | 42.3% (active)
41 | Oc1cccc2ccc(/C=C/c3ccc(Br)s3)nc12 | 50.4% (active)
42 | O=C(COC(=O)/C=C/c1cn(-c2ccccc2)nc1-c1cccnc1)Nc1ccc(Cl)cc1Cl | 74.4% (active)
43 | CC(=O)Nc1ccccc1Sc1ccc2c3c(cccc13)C(=O)N(c1ccc(C)cc1)C2=O | 79% (active)
44 | CCc1nc(C)cn1S(=O)(=O)c1cc([N+](=O)[O-])ccc1Cl | 55.6% (active)
45 | CCCc1nc2c(c(=O)c3ccccc3n2C)c(=O)n1C1CCCCCC1 | 61.8% (active)
46 | COc1ccc(Nc2cc(C)nc(-n3nc(C)cc3C)n2)cc1 | 28.5%
47 | CC(C)=CCCC1(C)C=Cc2c(ccc3c2[nH]c2cc(O)c(C)cc23)O1 (stereo unspecified) | 35.4% (active)
48 | CCC1(CC)Cc2ccccc2-c2nc(CCl)[nH]c(=O)c21 | 14.5%
49 | N#CC(=C1SC=CS1)c1nc(-c2ccccc2)cs1 | 2.43%
50 | OCCNc1nc(Nc2ccc(Cl)c(Cl)c2)nc2ccccc12 | 47.6% (active)
51 | COc1cc(NC(=O)c2cncc(-c3ccc(C#N)cc3)c2)cc(C(=O)Nc2cccc(C(F)(F)F)c2)c1 | 129% (active)
